The source of these data is PubChem BioAssay (NCATS).

Records with an inconclusive call do not appear. A number with no mark means an inactive call. Calls follow the shape of the dose curve; as a rule, active = well fitted curve in the direction sought with a large enough effect; inconclusive = small, poorly fitted or top-dose-only effect, or another doubt; inactive = no such curve, though single readings can be large; an effect the other way counts as inactive or inconclusive. Positions of bridges follow the written chain, without caps; N, C: chain ends. Non-standard residues stand in square brackets, D forms with d. Residues, ends and D or L forms follow the SMILES beside them. ξ: configuration not given here. *: point of attachment. Octanoyl(6-Me) = CCC(C)CCCCC(=O)*; ξThr(3R) = C[C@@H](O)C(N)C(=O)O; dDab = NCC[C@@H](N)C(=O)O; Dab = NCC[C@H](N)C(=O)O
% is scaled to controls: 0 for no effect and ±100 for the full control effect.

Calcium and integrin-binding protein 1 (Homo sapiens), sequence (Q99828 whole entry, looked up): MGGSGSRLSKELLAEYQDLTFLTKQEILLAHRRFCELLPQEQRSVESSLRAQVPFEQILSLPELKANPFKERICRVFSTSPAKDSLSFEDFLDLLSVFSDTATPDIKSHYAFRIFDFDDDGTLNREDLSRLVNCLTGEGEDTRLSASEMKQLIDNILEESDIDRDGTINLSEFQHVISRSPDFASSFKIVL

One test deals with Calcium and integrin-binding protein 1 (Homo sapiens) (UniProt Q99828). As to the kind of experiment: Primary qHTS for Identification of Calcium Integrin Binding Protein 1 (CIB1) Competitor (AID 1508620).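 Also: GST tagged CIB1 binding a fluorescein labelled alphaIIb integrin peptide tracer; top concentration of the series differs between compounds.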 The following applies: CIB1-GST / FITC-alphaIIb peptide fluorescence polarization; series mostly up to 57.7 µM; activity change, negative = inhibition: at the top concentration. The method in brief:
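CIB1-GST (1 uM final) and compound incubated 15 min at room temperature before adding FITC-alphaIIb peptide tracer (100 nM final). Competition for binding read by fluorescence polarization (ex 480, em 540) after another 15 min at room temperature.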
On the technique in general: Quantitative high-throughput screening tests each substance at several concentrations.
As for `O=C(c1ccc(F)cc1)N1CCC[C@H](c2nc(-c3ccc(F)cc3)no2)C1`, the “activity change, negative = inhibition” value is -0.499%. On the same count and under the same terms, to `O=C(Nc1cccc(Nc2ncc(Br)c(NCCc3cnc[nH]3)n2)c1)N1CCCC1` belongs -3.41%.

On to `COc1cc(C)c(Sc2cnc(NC(=O)c3ccc(CNC(C)C(C)(C)C)cc3)s2)cc1C(=O)N1CCN(C(C)=O)CC1` (stereo not drawn), for which the “activity change, negative = inhibition” value is -6.85%. As for `CC(=O)OC[C@@H]1O[C@@H](n2ccc(=O)[nH]c2=O)[C@H](OC(C)=O)[C@H]1OC(C)=O`, the “activity change, negative = inhibition” value was -3.46%. As for `C[N+](C)([O-])CCNc1ccc(NCC[N+](C)(C)[O-])c2c1C(=O)c1c(O)ccc(O)c1C2=O`, the “activity change, negative = inhibition” value is -5.38%. As to `C[C@@H](Cc1cc2c(c(C(N)=O)c1)N(CCCO)CC2)NCCOc1ccccc1OCC(F)(F)F`, the “activity change, negative = inhibition” value is -6.93% [at 114 µM].

Tested on in the next test: not listed separately
As to the kind of experiment: Primary qHTS for small molecule stabilizers of the endoplasmic reticulum resident proteome: Secreted ER Calcium Modulated Protein (SERCaMP) assay (AID 1508630). The following applies: SH-SY5Y GLuc-SERCaMP (Gaussia luciferase released on ER calcium loss) secretion, thapsigargin, luminescence; series mostly up to 38.4 µM; activity change, negative = inhibition: at the top concentration. The method in brief: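 The SH-SY5Y reporter protocol was run at 3 concentrations up to 38.3 uM (primary) or 11 concentrations (follow-up): 16 h compound, 100 nM thapsigargin for 4 h, then extracellular luciferase luminescence.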
Turning to `CCNC(=O)Nc1ccc(-c2nc3c(c(N4CCOC[C@H]4C)n2)CCN(C2COC2)C3)cc1`, the “activity change, negative = inhibition” value was 140%. On the same count and under the same terms, for `CC(N[C@H]1CCCC[C@H]1NC(=O)c1ccc(Cl)cc1)c1cccc2ccccc12` (stereo partly drawn) the value was -25.1%; for `Cc1cc(Nc2ncc3c(n2)N(C)C(=O)N(c2cc(NC(=O)c4cccc(C(F)(F)F)c4)ccc2C)C3)n(C)n1`, 32.8%. In the case of `C[C@@H]1CC[C@@]2(OC1)OC1CC3C4CC=C5CC(O)CCC5(C)C4CCC3(C)C1[C@@H]2C` (stereo partly drawn), the “activity change, negative = inhibition” value was -27.1%.

Turning to `C[C@](Cc1c[nH]c2ccccc12)(NC(=O)OC1C2CC3CC(C2)CC1C3)C(=O)NC[C@H](NC(=O)CCC(=O)O)c1ccccc1` (stereo partly drawn), the “activity change, negative = inhibition” value was -1.26%. Regarding `COc1cc([C@@H]2c3cc4c(cc3[C@H](O)[C@H]3COC(=O)[C@@H]23)OCO4)cc(OC)c1OC`, the “activity change, negative = inhibition” value is 0%.

As to `CCN(CC)Cc1ccc2cc(COC(=O)Nc3ccc(C(=O)NO)cc3)ccc2c1`, the “activity change, negative = inhibition” value is 110%. With `CC(C)(C)c1nc2c3cc[nH]c(=O)c3c3cc(F)ccc3c2[nH]1`, the “activity change, negative = inhibition” value is 5.51%.

In the case of `CCC[C@H]1C[C@H](C(=O)N[C@@H]([C@@H]2O[C@@H](SC)[C@@H](O)[C@@H](O)[C@@H]2O)[C@H](C)Cl)N(C)C1`, the “activity change, negative = inhibition” value was 14.1%.

In the case of `O=C(CCCCCCC(=O)Nc1cccnc1)NO`, the “activity change, negative = inhibition” value was 168%.

Regarding `c1ccc(CNc2nc(NCc3ccccc3)c3ccccc3n2)cc1`, the “activity change, negative = inhibition” value was 179%.

For `COc1cc(O)c2c(c1)C1OC1C[C@H](O)[C@H](O)C(=O)C=CC[C@H](C)OC2=O` (stereo partly drawn), the “activity change, negative = inhibition” value was 121%. Same read-out and setting: for `CC(Cc1ccc(O)c(O)c1)(NN)C(=O)O` (stereo not drawn) the value was -3.85%. Consider `C[C@@H]1C(=O)O[C@H]2CC34[C@H]5C[C@@H](C(C)(C)C)C36[C@H](OC(=O)[C@@H]6O)O[C@@]4(C(=O)O5)[C@]21O` (stereo partly drawn), for which the “activity change, negative = inhibition” value is -109%. Turning to `Nc1ccc(C(=O)Nc2cccc(-c3nc(N4CCOCC4)c4oc5ncccc5c4n3)c2)cn1`, the “activity change, negative = inhibition” value is 179%. On the same count and under the same terms, to `c1cc(N[C@@H]2CCNC2)nc(-c2cnc3ccc(-c4cn[nH]c4)cn23)c1` belongs 0%; to `Cc1ccc2nc(NCCN)c3ncc(C)n3c2c1`, 399%; to `COc1cc(C(=O)NC2CCN(C)CC2)ccc1Nc1ncc2c(n1)N(C1CCCC1)CCC(=O)N2C(C)C`, 0%. With `CCC(C)CCCCC(=O)N[C@@H](CCN)C(=O)NC(C(=O)N[C@H](CCN)C(=O)N[C@@H]1CCNC(=O)C([C@@H](C)O)NC(=O)[C@@H](CCN)NC(=O)[C@@H](CCN)NC(=O)[C@@H](CC(C)C)NC(=O)[C@H](Cc2ccccc2)NC(=O)[C@H](CCN)NC1=O)[C@@H](C)O` (stereo partly drawn) ({Octanoyl(6-Me)}-[Dab][ξThr(3R)][dDab][dDab][Dab]F[dL][dDab][dDab][ξThr(3R)]; lactam 4-C), the “activity change, negative = inhibition” value was -2.8%. On the same count and under the same terms, to `Oc1ccc(-c2ccc(-c3cc(Nc4cccc(CNC5CC5)c4)n[nH]3)cc2)c(O)c1` belongs 175%; to `CC(C)C[C@H](NC(=O)[C@@H](NC(=O)c1cccc(-c2ccccc2)n1)[C@@H](C)O)B(O)O`, 0%. The same measure, in the same setting: for `CN1C(C(=O)Nc2ccccn2)=C(O)c2sc(Cl)cc2S1(=O)=O` the value was 0%; for `Nc1nc(=O)n([C@H]2C[C@H](O)[C@@H](CO)O2)cc1F`, -2.11%. Same read-out and setting: to `O=C(O)CCCCC(CCSCc1ccccc1)SCc1ccccc1` (stereo not drawn) belongs 34.5%.

For `CC[C@@]1([C@@H]2O[C@@H]([C@H]3O[C@@](O)(CO)[C@H](C)C[C@H]3C)C[C@H]2C)CC[C@H]([C@]2(C)CC[C@]3(C[C@H](O)[C@@H](C)[C@@H]([C@@H](C)[C@@H](OC)[C@H](C)C(=O)O)O3)O2)O1`, the “activity change, negative = inhibition” value was 164% [at 21.6 µM].

Consider `CCOC(=O)C=C[C@H](C[C@@H]1CCNC1=O)NC(=O)[C@@H](CC(=O)[C@@H](NC(=O)c1cc(C)on1)C(C)C)Cc1ccc(F)cc1`, for which the “activity change, negative = inhibition” value is -26%. `C[C@H](NC(=O)Cc1cc(F)cc(F)c1)C(=O)N[C@H](C(=O)OC(C)(C)C)c1ccccc1`: the “activity change, negative = inhibition” value is 34.2%.
